Data on two sequences can be found in paper PMC7862700, “An all-to-all approach to the identification of sequence-specific readers for epigenetic DNA modifications on cytosine”.

Common to all, as to assay: DAPPL (digital affinity profiling via proximity ligation, sequencing); 10 mM Tris-HCl pH 7.5, 50 mM NaCl, 1 mM DTT, 4% glycerol, room temperature, 30 min; GST-TFs on glutathione beads, 16-mer random dsDNA library, 0.1% formaldehyde crosslink after washing; high values mean tight binding
What all share (settings): protein: recombinant; tags: N-terminal GST; dsDNA, one strand shown

The target of one assay is T1, FLI1 (Homo sapiens, UniProt Q01543 1-452).
T1 sequence: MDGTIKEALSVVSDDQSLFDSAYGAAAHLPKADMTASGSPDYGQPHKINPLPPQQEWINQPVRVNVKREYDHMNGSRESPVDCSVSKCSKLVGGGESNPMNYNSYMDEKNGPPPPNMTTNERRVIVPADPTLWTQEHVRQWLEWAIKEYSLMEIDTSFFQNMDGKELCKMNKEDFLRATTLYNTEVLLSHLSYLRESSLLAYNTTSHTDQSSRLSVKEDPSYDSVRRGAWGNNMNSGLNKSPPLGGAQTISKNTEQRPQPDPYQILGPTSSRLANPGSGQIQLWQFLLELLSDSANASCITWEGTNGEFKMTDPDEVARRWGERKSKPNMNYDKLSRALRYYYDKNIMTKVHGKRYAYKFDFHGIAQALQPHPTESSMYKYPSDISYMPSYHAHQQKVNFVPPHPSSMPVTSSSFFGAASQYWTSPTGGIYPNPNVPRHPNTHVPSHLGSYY
The gist of the method:
(§1)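 Binding signal is given per hexamer as its read frequency for a factor divided by its frequency in the tag-only sample. GST-fused human transcription factors were expressed in yeast, captured on glutathione beads, barcoded with DNA and pooled with that sample, then incubated with 200 nmole of a 16-mer random double-stranded DNA library in Tris/NaCl/DTT/glycerol buffer for 30 min at room temperature. The pools were then washed, crosslinked, proximity-ligated, amplified by PCR and sequenced on an Illumina NextSeq500.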

For a further assay, the target named is T2, ELK1 (Homo sapiens, UniProt P19419 1-428).
T2 sequence: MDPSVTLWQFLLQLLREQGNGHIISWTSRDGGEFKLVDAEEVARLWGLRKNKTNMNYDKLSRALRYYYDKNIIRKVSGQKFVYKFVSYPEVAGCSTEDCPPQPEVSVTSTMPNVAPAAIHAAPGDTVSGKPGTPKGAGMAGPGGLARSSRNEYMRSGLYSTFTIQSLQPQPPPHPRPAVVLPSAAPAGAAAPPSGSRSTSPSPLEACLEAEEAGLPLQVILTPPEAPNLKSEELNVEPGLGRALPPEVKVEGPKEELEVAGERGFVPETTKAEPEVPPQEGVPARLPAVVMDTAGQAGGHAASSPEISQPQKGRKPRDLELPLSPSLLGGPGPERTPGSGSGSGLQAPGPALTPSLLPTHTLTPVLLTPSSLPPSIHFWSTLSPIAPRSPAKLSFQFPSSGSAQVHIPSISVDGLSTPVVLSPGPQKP
The essentials: as §1

A further assay addresses T3, GABPA (Homo sapiens, UniProt Q06546 1-454).
T3 sequence: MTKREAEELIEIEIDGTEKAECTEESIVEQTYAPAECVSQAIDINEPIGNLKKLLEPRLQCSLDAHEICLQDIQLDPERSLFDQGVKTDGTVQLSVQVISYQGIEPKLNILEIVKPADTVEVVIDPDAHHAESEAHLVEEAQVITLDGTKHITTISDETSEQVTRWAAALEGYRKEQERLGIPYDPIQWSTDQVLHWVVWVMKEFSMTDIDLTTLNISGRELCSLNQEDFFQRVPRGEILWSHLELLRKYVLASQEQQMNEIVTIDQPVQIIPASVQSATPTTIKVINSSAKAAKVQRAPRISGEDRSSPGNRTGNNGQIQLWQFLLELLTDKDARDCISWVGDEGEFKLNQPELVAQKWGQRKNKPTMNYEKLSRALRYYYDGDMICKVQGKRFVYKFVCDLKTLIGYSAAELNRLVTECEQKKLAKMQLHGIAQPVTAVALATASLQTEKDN
The essentials:
as §1

In another assay the target is T4, ERG (Homo sapiens, UniProt P11308 1-479).
T4 sequence: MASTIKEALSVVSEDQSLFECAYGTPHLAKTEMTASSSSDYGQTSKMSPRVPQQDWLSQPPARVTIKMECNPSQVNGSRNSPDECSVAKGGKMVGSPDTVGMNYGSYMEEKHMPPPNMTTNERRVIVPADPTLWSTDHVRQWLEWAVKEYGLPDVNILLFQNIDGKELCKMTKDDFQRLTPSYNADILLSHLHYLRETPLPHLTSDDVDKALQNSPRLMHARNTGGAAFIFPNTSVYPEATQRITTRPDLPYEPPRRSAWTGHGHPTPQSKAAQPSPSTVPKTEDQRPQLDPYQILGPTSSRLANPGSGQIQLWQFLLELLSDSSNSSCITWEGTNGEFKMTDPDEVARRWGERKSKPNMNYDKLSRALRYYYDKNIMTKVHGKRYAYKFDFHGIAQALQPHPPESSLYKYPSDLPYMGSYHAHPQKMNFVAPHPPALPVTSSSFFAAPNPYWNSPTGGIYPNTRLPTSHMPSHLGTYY
The gist of the method:
as §1

For another assay, the target named is ELF1 (Homo sapiens, UniProt P32519 1-619). The gist of the method:
as §1

Another assay has as its target T5, EHF (Homo sapiens, UniProt Q9NZC4 1-300).
T5 sequence: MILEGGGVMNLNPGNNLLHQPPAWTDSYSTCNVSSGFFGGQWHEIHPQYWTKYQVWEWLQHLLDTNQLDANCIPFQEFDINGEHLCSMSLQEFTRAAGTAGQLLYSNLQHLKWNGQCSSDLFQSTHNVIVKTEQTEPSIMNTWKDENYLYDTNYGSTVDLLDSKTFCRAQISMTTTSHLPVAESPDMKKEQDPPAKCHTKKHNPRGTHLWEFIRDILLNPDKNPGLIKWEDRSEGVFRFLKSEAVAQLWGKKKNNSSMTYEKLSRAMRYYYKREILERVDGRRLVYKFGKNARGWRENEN
The gist of the method:
as §1

The target of another assay is SPI1 (Homo sapiens, UniProt P17947 1-270). The gist of the method:
as §1

The target in another assay is SPIB (Homo sapiens, UniProt Q01892 1-262). The gist of the method:
as §1

The target in the next assay is T6, ELK3 (Homo sapiens, UniProt P41970 1-407).
T6 sequence: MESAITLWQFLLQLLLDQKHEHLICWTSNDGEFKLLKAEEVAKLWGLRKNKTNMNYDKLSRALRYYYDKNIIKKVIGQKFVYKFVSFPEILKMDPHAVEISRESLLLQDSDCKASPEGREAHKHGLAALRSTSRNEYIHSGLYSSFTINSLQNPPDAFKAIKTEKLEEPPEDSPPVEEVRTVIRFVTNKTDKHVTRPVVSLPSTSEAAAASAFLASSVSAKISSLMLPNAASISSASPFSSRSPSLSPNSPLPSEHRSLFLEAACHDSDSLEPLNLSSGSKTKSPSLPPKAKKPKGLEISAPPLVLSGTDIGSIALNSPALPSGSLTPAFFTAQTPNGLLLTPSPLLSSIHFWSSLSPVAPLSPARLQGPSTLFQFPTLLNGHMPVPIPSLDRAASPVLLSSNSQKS
The essentials: as §1

The target of the next assay is T7, FEV (Homo sapiens, UniProt Q99581 1-238).
T7 sequence: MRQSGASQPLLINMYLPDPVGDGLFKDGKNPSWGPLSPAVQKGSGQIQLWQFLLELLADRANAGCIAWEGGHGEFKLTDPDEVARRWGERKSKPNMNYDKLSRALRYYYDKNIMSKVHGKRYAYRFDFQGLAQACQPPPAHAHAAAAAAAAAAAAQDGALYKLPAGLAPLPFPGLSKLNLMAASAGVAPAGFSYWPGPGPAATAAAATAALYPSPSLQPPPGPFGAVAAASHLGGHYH
The essentials:
as §1

A further assay has as its target ETV5 (Homo sapiens, UniProt P41161 1-510). The essentials: as §1
In a further assay the target is T8, SPIC (Homo sapiens, UniProt Q8N5J4 1-248).
T8 sequence: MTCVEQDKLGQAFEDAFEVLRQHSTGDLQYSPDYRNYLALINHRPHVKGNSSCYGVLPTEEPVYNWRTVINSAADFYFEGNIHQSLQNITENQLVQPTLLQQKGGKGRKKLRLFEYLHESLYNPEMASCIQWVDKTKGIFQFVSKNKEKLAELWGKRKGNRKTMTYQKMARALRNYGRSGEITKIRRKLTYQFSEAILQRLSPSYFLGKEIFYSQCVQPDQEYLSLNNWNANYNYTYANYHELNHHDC
The gist of the method:
as §1

The target of the next assay is ELF4 (Homo sapiens, UniProt Q99607 1-663). The gist of the method: as §1
Another assay concerns the target T9, ELK4 (Homo sapiens, UniProt P28324-2 1-405).
T9 sequence: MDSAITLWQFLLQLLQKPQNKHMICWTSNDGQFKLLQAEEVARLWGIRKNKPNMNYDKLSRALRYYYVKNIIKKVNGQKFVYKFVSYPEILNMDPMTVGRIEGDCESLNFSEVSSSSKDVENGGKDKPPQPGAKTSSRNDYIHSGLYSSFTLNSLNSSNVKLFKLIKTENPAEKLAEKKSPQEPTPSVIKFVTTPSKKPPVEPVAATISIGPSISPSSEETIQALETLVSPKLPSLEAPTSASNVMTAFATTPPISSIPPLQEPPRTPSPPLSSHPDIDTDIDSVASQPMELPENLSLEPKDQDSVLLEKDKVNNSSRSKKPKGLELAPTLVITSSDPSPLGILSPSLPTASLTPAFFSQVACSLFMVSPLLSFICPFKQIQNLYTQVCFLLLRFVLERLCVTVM
The gist of the method:
as §1

Another assay addresses T10, ELF3 (Homo sapiens, UniProt P78545 1-371).
T10 sequence: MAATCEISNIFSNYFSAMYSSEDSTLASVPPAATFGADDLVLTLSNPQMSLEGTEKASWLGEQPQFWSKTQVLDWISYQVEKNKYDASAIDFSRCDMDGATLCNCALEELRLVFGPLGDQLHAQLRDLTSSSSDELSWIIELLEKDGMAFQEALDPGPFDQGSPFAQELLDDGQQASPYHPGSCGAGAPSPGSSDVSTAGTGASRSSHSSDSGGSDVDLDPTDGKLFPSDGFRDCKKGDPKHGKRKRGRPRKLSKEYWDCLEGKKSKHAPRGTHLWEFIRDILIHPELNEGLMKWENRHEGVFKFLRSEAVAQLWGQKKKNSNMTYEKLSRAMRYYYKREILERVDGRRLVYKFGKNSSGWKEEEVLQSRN
The gist of the method: as §1

The next assay has as its target ETV1 (Homo sapiens, UniProt P50549 1-477). The gist of the method: as §1
In the next assay the target is T11, ETV2 (Homo sapiens, UniProt O00321 1-342).
T11 sequence: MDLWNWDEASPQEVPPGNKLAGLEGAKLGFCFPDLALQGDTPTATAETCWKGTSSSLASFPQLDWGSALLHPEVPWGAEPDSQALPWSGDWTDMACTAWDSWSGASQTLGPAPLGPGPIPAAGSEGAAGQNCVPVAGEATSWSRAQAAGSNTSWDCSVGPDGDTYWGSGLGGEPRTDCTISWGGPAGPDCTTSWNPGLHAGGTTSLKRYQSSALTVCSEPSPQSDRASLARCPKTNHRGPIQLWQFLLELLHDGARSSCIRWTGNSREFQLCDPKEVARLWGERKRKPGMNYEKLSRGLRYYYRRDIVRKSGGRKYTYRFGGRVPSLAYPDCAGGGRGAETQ
The essentials: as §1

ETV1, sequence (P50549 whole entry): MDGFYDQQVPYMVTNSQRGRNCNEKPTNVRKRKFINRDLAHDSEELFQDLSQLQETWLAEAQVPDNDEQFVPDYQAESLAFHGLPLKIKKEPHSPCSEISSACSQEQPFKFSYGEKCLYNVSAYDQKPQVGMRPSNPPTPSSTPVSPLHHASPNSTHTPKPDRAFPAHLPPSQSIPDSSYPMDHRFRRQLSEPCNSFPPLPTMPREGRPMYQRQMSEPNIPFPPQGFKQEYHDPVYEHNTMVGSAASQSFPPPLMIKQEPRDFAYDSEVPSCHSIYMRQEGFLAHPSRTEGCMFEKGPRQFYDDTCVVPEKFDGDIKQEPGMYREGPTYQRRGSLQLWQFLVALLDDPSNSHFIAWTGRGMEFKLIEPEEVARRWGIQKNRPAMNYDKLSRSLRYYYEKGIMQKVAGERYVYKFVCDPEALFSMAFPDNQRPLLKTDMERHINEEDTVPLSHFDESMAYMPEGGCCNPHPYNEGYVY
ELF1, sequence (P32519 whole entry): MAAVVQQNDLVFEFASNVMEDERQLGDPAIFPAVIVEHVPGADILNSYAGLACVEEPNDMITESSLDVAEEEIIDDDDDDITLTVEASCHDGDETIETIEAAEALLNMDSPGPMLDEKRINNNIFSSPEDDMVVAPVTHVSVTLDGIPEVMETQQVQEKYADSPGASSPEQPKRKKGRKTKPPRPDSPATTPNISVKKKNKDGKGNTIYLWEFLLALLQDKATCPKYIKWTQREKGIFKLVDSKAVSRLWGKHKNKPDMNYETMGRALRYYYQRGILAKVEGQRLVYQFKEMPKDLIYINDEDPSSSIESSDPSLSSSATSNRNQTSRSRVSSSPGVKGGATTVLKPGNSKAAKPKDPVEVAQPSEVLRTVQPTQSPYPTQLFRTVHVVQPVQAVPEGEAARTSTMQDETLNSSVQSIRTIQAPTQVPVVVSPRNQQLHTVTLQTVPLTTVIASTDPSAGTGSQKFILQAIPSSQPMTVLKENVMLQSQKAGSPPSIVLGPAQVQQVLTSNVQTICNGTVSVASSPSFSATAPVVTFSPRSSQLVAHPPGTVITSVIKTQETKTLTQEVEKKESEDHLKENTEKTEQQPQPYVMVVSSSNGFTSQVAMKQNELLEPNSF
ETV5, sequence (P41161 whole entry): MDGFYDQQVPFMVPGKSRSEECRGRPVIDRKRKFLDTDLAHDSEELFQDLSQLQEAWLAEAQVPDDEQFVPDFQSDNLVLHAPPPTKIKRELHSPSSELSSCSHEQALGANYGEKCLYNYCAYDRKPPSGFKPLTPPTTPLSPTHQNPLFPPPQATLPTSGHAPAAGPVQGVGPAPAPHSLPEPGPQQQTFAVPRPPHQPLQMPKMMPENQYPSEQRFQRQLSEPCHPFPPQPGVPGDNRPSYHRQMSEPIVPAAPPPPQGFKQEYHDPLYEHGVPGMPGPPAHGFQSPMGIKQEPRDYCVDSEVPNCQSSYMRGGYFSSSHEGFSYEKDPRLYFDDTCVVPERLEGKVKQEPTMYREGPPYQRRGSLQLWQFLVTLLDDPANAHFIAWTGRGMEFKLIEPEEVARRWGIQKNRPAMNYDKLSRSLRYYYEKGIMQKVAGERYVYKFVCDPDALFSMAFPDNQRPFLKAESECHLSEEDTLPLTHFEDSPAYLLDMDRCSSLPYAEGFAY
ELF4, sequence (Q99607 whole entry): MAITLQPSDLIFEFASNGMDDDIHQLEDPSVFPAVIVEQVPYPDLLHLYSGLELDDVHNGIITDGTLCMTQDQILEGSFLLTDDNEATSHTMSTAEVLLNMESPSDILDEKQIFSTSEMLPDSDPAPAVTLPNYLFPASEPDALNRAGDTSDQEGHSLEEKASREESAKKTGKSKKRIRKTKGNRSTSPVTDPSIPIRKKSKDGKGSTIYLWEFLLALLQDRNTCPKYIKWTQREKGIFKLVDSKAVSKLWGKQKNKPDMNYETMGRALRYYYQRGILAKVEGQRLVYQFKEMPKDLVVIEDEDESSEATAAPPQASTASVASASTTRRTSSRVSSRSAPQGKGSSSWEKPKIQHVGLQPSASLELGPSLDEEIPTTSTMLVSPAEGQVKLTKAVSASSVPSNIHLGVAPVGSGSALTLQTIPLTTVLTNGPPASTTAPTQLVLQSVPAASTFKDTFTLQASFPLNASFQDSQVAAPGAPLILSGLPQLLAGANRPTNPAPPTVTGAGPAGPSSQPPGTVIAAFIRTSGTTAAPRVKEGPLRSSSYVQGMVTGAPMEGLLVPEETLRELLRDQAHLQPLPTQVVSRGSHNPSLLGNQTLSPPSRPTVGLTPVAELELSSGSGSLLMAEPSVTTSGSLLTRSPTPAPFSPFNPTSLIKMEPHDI
SPIB, sequence (Q01892 whole entry): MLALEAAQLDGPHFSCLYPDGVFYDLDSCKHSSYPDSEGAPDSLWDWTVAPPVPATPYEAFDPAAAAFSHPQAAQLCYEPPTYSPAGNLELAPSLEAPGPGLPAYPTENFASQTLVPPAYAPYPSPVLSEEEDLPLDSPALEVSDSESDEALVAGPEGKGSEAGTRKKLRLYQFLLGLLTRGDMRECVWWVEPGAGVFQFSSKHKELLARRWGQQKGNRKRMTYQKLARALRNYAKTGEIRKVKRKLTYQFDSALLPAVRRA

Turning to GTTACA, the binding signal with FLI1 was 1.15 fold enrichment (6-mer frequency, TF over GST control); with ELK1, 1.1 fold enrichment (6-mer frequency, TF over GST control); in the assay with GABPA, 1.09 fold enrichment (6-mer frequency, TF over GST control); in the assay with ERG it was 1.13 fold enrichment (6-mer frequency, TF over GST control); with ELF1, 1.14 fold enrichment (6-mer frequency, TF over GST control); with EHF, 1.2 fold enrichment (6-mer frequency, TF over GST control). Moreover, the binding signal was 1.11 fold enrichment (6-mer frequency, TF over GST control) with SPI1; 1.09 fold enrichment (6-mer frequency, TF over GST control) with SPIB; 1.24 fold enrichment (6-mer frequency, TF over GST control) with ELK3; 1.18 fold enrichment (6-mer frequency, TF over GST control) with FEV; 1.16 fold enrichment (6-mer frequency, TF over GST control) with ETV5; 1.14 fold enrichment (6-mer frequency, TF over GST control) with SPIC. Moreover, the binding signal with ELF4 was 1.11 fold enrichment (6-mer frequency, TF over GST control); in the assay with ELK4, 1.26 fold enrichment (6-mer frequency, TF over GST control); in the assay with ELF3, 1.15 fold enrichment (6-mer frequency, TF over GST control); with ETV1, 1.11 fold enrichment (6-mer frequency, TF over GST control).
CGGTAT: the binding signal was 1.08 fold enrichment (6-mer frequency, TF over GST control) in the assay with FLI1; 1.12 fold enrichment (6-mer frequency, TF over GST control) with ELK1; 1.01 fold enrichment (6-mer frequency, TF over GST control) with GABPA; 1.13 fold enrichment (6-mer frequency, TF over GST control) with ERG; 1.1 fold enrichment (6-mer frequency, TF over GST control) with ELF1; 1.08 fold enrichment (6-mer frequency, TF over GST control) with EHF. Besides, the binding signal was 1.07 fold enrichment (6-mer frequency, TF over GST control) with SPIB; 1.01 fold enrichment (6-mer frequency, TF over GST control) in the assay with ELK3; 1.08 fold enrichment (6-mer frequency, TF over GST control) with FEV; 1.06 fold enrichment (6-mer frequency, TF over GST control) with ETV5; 1.08 fold enrichment (6-mer frequency, TF over GST control) with SPIC; 1.06 fold enrichment (6-mer frequency, TF over GST control) in the assay with ELF4. The binding signal with ELK4 was 1.03 fold enrichment (6-mer frequency, TF over GST control); with ETV2, 1.31 fold enrichment (6-mer frequency, TF over GST control); in the assay with ETV1, 1.09 fold enrichment (6-mer frequency, TF over GST control).
